Out of some 48,000 compounds screened, about 13,000 (27%) showed an effect of 50% or more. The list shows a part of the results.
System: Wolbachia pipientis
Experiment: Anti-Wolbachia Cell-Based Screen
Assay type: functional
Parameters: scale not given: in the data most compounds retested in dose-response had high values
Conditions: 5 µM

| Structure (SMILES) | Percent Effect [%] |
| --- | --- |
| CNc1ccnc(N(C)Cc2cc(-c3cccs3)n[nH]2)n1 | 8.932 |
| Cc1cccc(-c2nc(CN3CCOCS3(=O)=O)c(C)o2)c1 | 4.701 |
| Cc1nonc1CN1CC[C@@](O)(C2CCC2)[C@H](C)C1 | 2.704 |
| Cn1cccc1C(=O)N1CCc2ncnc(N3CCOCC3)c2CC1 | -2.151 |
| Cc1cc(=O)[nH]c(CCNC(=O)C(c2ccc(F)cc2)N(C)C)n1 (stereo unspecified) | 1.632 |
| O=S(=O)(c1cccnc1)N1C[C@@H]2CC[C@H](C1)N(Cc1ccccc1)C2 | -31.29 |
| CC(C)Sc1nnnn1C1CCCC1 | -35.1 |
| c1ccc(CCN2CCN(C3CCOC4(CCOCC4)C3)CC2)nc1 (stereo unspecified) | 69.95 |
| CSCc1noc(Cn2ccc3ccccc3c2=O)n1 | 6.504 |
| CN(C)CCOCC1CN(Cc2cccc(F)c2)Cc2nccn2C1.O=C(O)C(F)(F)F.O=C(O)C(F)(F)F (stereo unspecified) | 63.4 |
| CC1CCN(CCCNS(=O)(=O)Cc2ccccc2F)CC1 | -5.574 |
| Cc1noc(C)c1CN1CCOC2(CCCN(c3ncccn3)C2)C1.O=C(O)C(F)(F)F (stereo unspecified) | 2.072 |
| Cc1noc(C2CCN(C(=O)CCNS(C)(=O)=O)CC2)n1 | -0.9329 |
| COc1cc(N2CC[C@@H]3O[C@H](C(=O)N(C)C)C[C@@H]32)ncn1.O=C(O)C(F)(F)F | 99.56 |
| CC(C)Cc1noc(CN(C)C[C@]2(O)CCCN3CCCC[C@@H]32)n1 | 1.802 |
| Cc1ccnn1CCC(=O)N(Cc1ccsc1)CC(C)C | 6.512 |
| Nc1ncc(CN2CCC(CCC(=O)NC3CC3)CC2)cn1 | 2.927 |
| COCCN(C)C[C@@H]1CN(c2nnc(C(C)C)s2)C[C@@H]1CO | 6.543 |
| Cc1nc(CCNC(=O)NC2CCN(c3ncccn3)CC2)cs1 | 9.255 |
| c1cnnc(N2CCCC2CNCc2cccs2)c1 (stereo unspecified) | 108.7 |
| Cc1cccc(CN2CCCC(O)(CNCc3ncccc3C)C2=O)c1 (stereo unspecified) | 4.315 |
| O=C(NC1CCN(c2snc3ccccc23)CC1)C1CCC1 | 9.197 |
| OCc1nnc2n1CCN(c1cnccn1)C2 | 108 |
| CN(C)CCO[C@@H]1CC[C@H]2[C@H]1OCCN2C(=O)c1ccc(F)cc1.O=C(O)C(F)(F)F | 97.45 |

| Structure (SMILES) | Percent Effect [%] |
| --- | --- |
| CS(=O)(=O)N1CCO[C@@H]2CN(C(=O)c3ccnnc3)C[C@@H]2C1 | 110.1 |
| Cn1cnc2c1CCN(Cc1noc(-c3ccccc3)n1)C2 | 2.267 |
| CC(Nc1ncnc2c1CCNC2)c1ccc(C(C)(C)C)cc1 (stereo unspecified) | 30.56 |
| FC(F)(F)Cn1ccnc1CN1CCOC(Cn2cccn2)C1 (stereo unspecified) | -0.9498 |
| Cc1c(CS(C)(=O)=O)cccc1NCCCC1CCCC1 | -1.975 |
| CN(CC(=O)N1CCCC1c1noc(C2CC2)n1)Cc1ccccc1 (stereo unspecified) | 125 |
| CC1(CNS(=O)(=O)c2cccc(C(=O)N3CCSCC3)c2)COC1 | 5.198 |
| CC(CO)NC(=O)Nc1ccc(COC2CCCC2)cc1 (stereo unspecified) | 8.692 |
| Cn1cc(CN2CCCN(C(=O)c3cn4ccccc4n3)CC2)cn1 | 23.55 |
| Cc1cc(-c2nnc(SCC(=O)O)n2C(C)c2ccccc2)nn1C (stereo unspecified) | 4.931 |
| Cc1cc(-c2cnc(N(C)C)nc2C2CCCCN2C(=O)C2CC2)on1 (stereo unspecified) | 124.3 |
| CN(Cc1nc(-c2ccccc2)no1)C(=O)CNS(C)(=O)=O | -1.951 |
| O=C(NC1CC1)C1(Cc2cc(-c3ccc(F)cc3F)no2)CCOCC1 | 116.7 |
| COc1cc(S(=O)(=O)Nc2cn[nH]c2)ccc1Br | 20.8 |
| CN1CCC(c2nnc3n2CCN(S(=O)(=O)c2ccccc2)C3)CC1 | 90.65 |
| CCCc1nc(N2CCN(CC)CC2)c2c(n1)c(C)nn2CC | -11.71 |
| COc1ccccc1Oc1ncccc1CNC(=O)[C@@H](N)CCO | -18.01 |
| CC(C)OCCC1CCCCN1S(C)(=O)=O (stereo unspecified) | 3.961 |
| CC1(C)Cc2nc(C(C)(C)C)ncc2C(NC(=O)C2(N)CC2)C1 (stereo unspecified) | 76.58 |
| COc1cc2c(cc1C1CC(=O)NCc3nc(N(C)C)sc31)CCC2 (stereo unspecified) | -15.52 |
| Cn1c(CN2CCCCC2)nnc1C1CCN(c2nccc(N)n2)CC1 | -10.02 |
| NC(=O)CN1CC[C@@]2(O)CCCC[C@H]2[C@@H]1c1ccc2c(c1)OCO2 | 128.7 |
| Cc1noc(C)c1CC(=O)OCc1nc(N)c2ccccc2n1 | -18.91 |
| COc1c(C2CCCN2C(=O)c2nccnc2N)c(C)nn1C (stereo unspecified) | 108.6 |

| Structure (SMILES) | Percent Effect [%] |
| --- | --- |
| c1csc(CN2CCc3nc(N4CCOCC4)nc(NC4CC4)c3C2)n1 | -41.6 |
| Cc1cc(C(=O)NCc2cccnc2OC(C)C)no1 | -0.04653 |
| CCc1nc(C)c(C2CC(=O)Nc3c2c(-c2cccnc2)nn3C)[nH]1 (stereo unspecified) | 10.2 |
| CN1CCOC(CNCCc2ccccn2)C1 (stereo unspecified) | -2.338 |
| Cc1cc2c(cc1C)C(NCc1nnc3n1CCCCC3)CCCO2 (stereo unspecified) | 3.518 |
| O=C(N1CCC(O)(C(F)(F)F)C1)C1(c2cccc(Cl)c2)CC1 (stereo unspecified) | -4.685 |
| CN(Cc1ccc2nsnc2c1)C(=O)CCc1cc2n(n1)CCCNC2 | -10.43 |
| Cc1[nH]c2ccccc2c1-c1ccnc(NC[C@H](O)CO)n1 | 2.314 |
| O=C(CCN1CCOC(C(F)(F)F)C1)NCc1ccc(Cl)cc1 (stereo unspecified) | -10.12 |
| COc1ncc(CN2CCOC(C)(C(=O)N3CCOCC3)C2)cn1 (stereo unspecified) | 124.6 |
| CS(=O)(=O)N1CCN(Cc2cccs2)CC(C(N)=O)C1 (stereo unspecified) | 99.35 |
| O=C(c1ccc[nH]1)N(Cc1ccc(O)cc1)CC1CC1 | -7.123 |
| FC(F)(F)CN1CCC(CCNc2ncccn2)CC1 | -5.19 |
| CN(CCCC#N)C1CCCN(Cc2noc(C3CC3)n2)C1 (stereo unspecified) | -8.895 |
| O=C(c1cccnc1)N1C[C@@H]2CC[C@H](C1)N(Cc1cc(F)ccc1F)C2 | -19.69 |
| COc1ccnc(N2CCN(C(=O)c3cnc(C4CC4)s3)CC2)n1 | -14.05 |
| COc1cccc(CCC2CCCCN2)c1 (stereo unspecified) | 69.8 |
| COc1ccccc1[C@@H]1CN(C(=O)Cc2csc(C)n2)C[C@H]1C(=O)O | 12.9 |
| c1ncn(CC2CN(CC3CCCC3)CCO2)n1 (stereo unspecified) | -0.8263 |
| O=C(c1ccc(F)cc1)N1CCOC(c2nc(-c3ncccn3)no2)C1 (stereo unspecified) | 124.8 |
| O=C(O)c1csc(S(=O)(=O)Nc2cccc(OC(F)F)c2)c1 | -1.91 |
| COCc1nccc(C2CCCN(Cc3ccccc3C#N)C2)n1 (stereo unspecified) | -3.966 |
| Cc1nc2ccc(C(=O)N3CCC(COc4ccccn4)CC3)cc2[nH]1 | 160.4 |
| CC(Cn1cc(Cl)cn1)C(=O)Nc1ccc(CN2CCCCCC2)cc1 (stereo unspecified) | 106.4 |

| Structure (SMILES) | Percent Effect [%] |
| --- | --- |
| CC(C)[C@H](NC(=O)c1cccc(CCC(C)(C)O)c1)C(N)=O | -12.73 |
| NCCC(=O)N1CCC2(CC1)CN(C(=O)c1ccc(Cl)cc1)CCO2 | 94.29 |
| CS(=O)(=O)N1CCC(CNc2c(Cl)cccc2C#N)CC1 | 98.55 |
| CCCc1cc(NC2CCc3ncnn3C2)n2ncnc2n1 (stereo unspecified) | -15.24 |
| Cc1cccc(C(=O)NCCS(=O)(=O)Cc2ccccc2)c1 | -4.406 |
| CC(=O)N1CC[C@H]2OCC[C@@H](C(=O)Nc3cccnc3C)[C@@H]2C1 | 106.3 |
| Cc1cc(C)n(CCN2CCN(C(=O)c3cc4ccccc4o3)CC2)n1 | 9.033 |
| Cc1cc(NC(=O)Cn2cc(C#N)c(=O)c3cc(Br)ccc32)no1 | -1.057 |
| O=C(CCO)N1CCC2(CCc3ccc(-c4ccoc4)cc32)CC1 | -1.453 |
| CSC(CNS(N)(=O)=O)c1cccc(Cl)c1 (stereo unspecified) | -15.56 |
| Cc1ncc(CC(=O)N2CCCC(COc3ccc(F)cc3)C2)c(=O)[nH]1 (stereo unspecified) | 33.2 |
| O=C1NC2(CCN(C(=O)c3ccc(Cl)cn3)CC2)CC1c1ccccc1 (stereo unspecified) | -25.51 |
| CC(C)(CN)NS(=O)(=O)c1cccc(F)c1F.Cl | -6.445 |
| Nc1nc2c(c(N3CCCC3)n1)CCN(Cc1ccccn1)CC2 | 7.613 |
| Cc1ccc(S(N)(=O)=O)cc1C(=O)NC1CCN(C2CC2)CC1 | 102.7 |
| CN(CCO)C[C@@H]1CN(C(=O)c2c(F)cccc2Cl)C[C@@H]1CO | -7.74 |
| CCN(CC1CCOC1)C(=O)NCc1nnc2n1CCC2 (stereo unspecified) | 118.1 |
| NS(=O)(=O)c1ccc(NCc2ccccc2)cc1C(F)(F)F | 11.93 |
| Cc1nc2c(c(=O)[nH]1)CCN(Cc1ccc3c(c1)CCCN3C)C2 | 94.44 |
| COc1ccc2[nH]nc(CN3CCC(C(C)N4CCCC4)CC3)c2c1 (stereo unspecified) | -10.16 |
| Cc1cc(NC(=O)c2ccc(N3CCOCC3)cc2)[nH]n1 | -12.35 |
| Cn1cc(CN2CCCN(C(=O)c3ccc4c(c3)COC4)CC2)cn1 | -5.776 |
| CCc1nccc(CN2CCCC(CNC(=O)c3ccccn3)C2)n1 (stereo unspecified) | -4.435 |
| CN1CCN(Cc2c(-c3ccco3)[nH]c3ncccc23)CC1 | 119.4 |

Source: ChEMBL document CHEMBL3988442, “University of Dundee, Small-Polar-MMV Screening Library” (2021)
